Measurements taken from PubChem BioAssay.
Calls of active or inactive are those of the source.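 How the source made its calls: active means compounds killing one labelled cell type while sparing the other, by normalised counts and ratio limits, not self-fluorescent; inactive means the rest.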

Assay: EMT-state selective cytotoxicity in co-culture – imaging, PC-3E GFP, TEM4-18 mCherry, primary screen (AID 1345086);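 further: cells exposed to compound for 72 h before imaging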;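 on red/green cell ratio (normalised): normalised mesenchymal count divided by normalised epithelial count so high means epithelial killing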
Details: PC-3E GFP / TEM4-18 mCherry co-culture, imaging cell counts, at 1 µM; for red/green cell ratio (normalised): actives lie on both sides, counts scaled to control wells, 1 = unselective
[1] = measured here: epithelial PC-3E GFP cell survival
[2] = measured here: mesenchymal TEM4-18 mCherry cell survival

SMILES	red/green cell ratio (normalised)	normalised cell number [1]	normalised cell number [2]
COC1=CC(=O)C[C@@H](C)[C@]12Cc1c(Cl)c(OC)cc(OC)c1C2=O	0.76 (inactive)	1.33	1.01
CC(C)CCCC(C)C1CCC2C3=CC[C@H]4C[C@@H](O)CC[C@]4(C)C3CC[C@@]21C (stereo not given in full)	0.98 (inactive)	1.1	1.08
CC1CCC2OC2C/C=C/C(=O)c2c(O)cc(O)cc2CC(=O)O1 (stereo not given)	0.83 (inactive)	0.88	0.73
COc1cc(-c2coc3cc(O)c(OC)c(O)c3c2=O)cc(O)c1OC	0.95 (inactive)	1.03	0.98
O=C(O)CNC(=O)c1ccc([C@H](O)c2ccccc2)cn1	0.86 (inactive)	1.15	0.99
CCC[C@@H]1Cc2cc3c(-c4c(O)cc(O)c5c(O)c6c(cc45)C[C@@H](CCC)OC6=O)c(O)cc(O)c3c(O)c2C(=O)O1	0.85 (inactive)	1.2	1.02
CC1(C)S[C@@H]2[C@H](NC(=O)C(NC(=O)N3CCNC3=O)c3ccccc3)C(=O)N2C1C(=O)O (stereo not given in full)	0.99 (inactive)	1.15	1.14
CCCCC/C=C/C1=C(CO)[C@H](O)[C@H]2O[C@H]2[C@@H]1O	1 (inactive)	1.08	1.08
COc1cc(C(=O)O)cc(OC)c1O	1.08 (inactive)	1	1.07
O=C(O)CS	1.05 (inactive)	1.25	1.3
COc1cc(C(O)CO)oc1C=O (stereo not given)	0.86 (inactive)	1.08	0.93
C[C@@H]1CC[C@H]2[C@@H](C)C(O)O[C@@H]3O[C@]4(C)CC[C@@H]1[C@]32OO4 (stereo not given in full)	0.74 (inactive)	1.16	0.85
COC(=O)c1cn(C2CC2)c2c(OC)c(F)c(F)cc2c1=O	0.9 (inactive)	1.11	1
O=C(O)C1CC(C2CCCCN2)CN2CCCCC12 (stereo not given)	1.06 (inactive)	0.95	1
CC(=O)OC[C@@]1(O)C[C@@]23CCC4c5ccoc5CC[C@]4(C)C2CC[C@@H]1C3 (stereo not given in full)	0.98 (inactive)	0.89	0.88
CC1(C)C[C@]2(C)CC(=O)O[C@H]3OC(=O)[C@@H]4CC[C@@H]1[C@]342	0.92 (inactive)	1.05	0.96
C[C@@H]1C[C@H](O)/C=C/[C@H](O)[C@@H](O)CC(=O)O1	0.87 (inactive)	1.16	1.02
CCOC(=O)O[C@]1(C(=O)COC(=O)CC)CCC2C3CCC4=CC(=O)C=C[C@]4(C)C3[C@@H](O)C[C@@]21C (stereo not given in full)	0.87 (inactive)	1.29	1.13
O=c1c(O)c(-c2ccccc2)oc2ccc3occc3c12	0.81 (inactive)	1.22	0.99
COc1ccc(-c2cc(=O)c3c(O)c(OC)c(O[C@H]4O[C@H](CO[C@@H]5O[C@@H](C)[C@H](O)[C@@H](O)[C@H]5O)[C@@H](O)[C@H](O)[C@H]4O)cc3o2)cc1	0.98 (inactive)	1.05	1.03
C/C=C/[C@@H]1CC[C@@H]2C[C@H](C)CC[C@H]2[C@]1(C)C(=O)[C@H]1OC(=O)[C@@H](CO)N(C)C1=O	1.09 (inactive)	1.06	1.15
Cc1cc(O)c2c(c1)Cc1cccc(O)c1C2=O	0.94 (inactive)	1.28	1.2
C[C@@H]1Cc2cccc(O)c2C(=O)O1	1.03 (inactive)	0.83	0.85
COC(=O)c1cc(Br)ccc1Cl	1.04 (inactive)	1.12	1.17
Nc1ncnc2c1ncn2C1C[C@H](O)[C@@H](CO)O1 (stereo not given in full)	0.92 (inactive)	0.99	0.91
C=C(C)n1cc(C(=O)O)c(=O)c2cc(F)c(N3CC[C@@H](CN)C3)c(OC)c21	1.13 (inactive)	1.07	1.21
COc1c(N2CC[C@@H](CN)C2)c(F)cc2c(=O)c(C(=O)O)cn(CCc3ccccc3)c12	1.14 (inactive)	0.87	1
COC(=O)C[C@H]1C(C)(C)C(=O)[C@@H]2CC3C4=CC(=O)O[C@@H](c5ccoc5)[C@]4(C)CCC3C1(C)C2=O (stereo not given in full)	1.11 (inactive)	0.84	0.94
CC(=O)O[C@@H]1CC2C(C)(C)C(=O)CC[C@]2(C)C2CC[C@@]3(C)[C@H](c4ccoc4)OC(=O)C4OC43[C@@]21C (stereo not given in full)	1.03 (inactive)	0.94	0.97
CC(C)=CCCC(C)C1CC[C@@]2(C)C3=C(CC[C@]12C)C1(C)CC[C@H](O)C(C)(C)C1CC3 (stereo not given in full)	1.05 (inactive)	1.09	1.14
